About 79,000 compounds went through this panel and 15% of them were active in at least one assay; those are over-represented in the sample as a whole. Calls of active or inactive are those of the source. No stated cut-off is given here; in the data, active means growth inhibition above about 70%; inactive means the rest. Where a SMILES comes first, the peptide text is derived from it. The star is where a group is joined. Cbz = O=C(OCc1ccccc1)*

A short description of the assay: NCI Yeast Anticancer Drug Screen. Data for the cln2 rad14 strain (AID 165).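 Further: 0% = growth equal to vehicle treated cultures.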 To be noted: S. cerevisiae cln2 rad14 strain, at 50.0 µM, hits give high values. In a few lines: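 Yeast strain cln2 rad14, bearing defects in cell cycle control and DNA repair, serves as the test system; values reflect growth inhibition compared with vehicle.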
As for `COC1OC(C)CC(O)C1O` (stereo unspecified), the growth inhibition is -57.6% (inactive). The value for `COc1ccc(CC(=O)c2c(OC)c3c(c4c2OC(C)(C)CC4)OC(C)(C)CC3)cc1OC` was 16.5% (inactive); that for `COc1ccc(N=C2C(=Nc3ccc(OC)cc3)N(S(=O)(=O)c3ccccc3)C(=S)N2c2ccc(OC)cc2)cc1` was -23.9% (inactive); that for `CCc1ccccc1NC(=O)Sc1cccc(C)c1` was -12.9% (inactive). The value for `CC(C)(CO)N=Cc1ccc(Cl)c(Cl)c1` was -3.1% (inactive).

Regarding `Cc1cc(Cl)ccc1OCCCC(=O)NC(Cc1c[nH]c2ccccc12)C(=O)O` (stereo unspecified), the growth inhibition is 22.4% (inactive). As to `O=C(Nc1nnc(C(F)(F)F)s1)c1c(F)cccc1F`, the growth inhibition was 19.5% (inactive). The value for `CCCCCCC(C)Cl` (stereo unspecified) was 23.7% (inactive); that for `CC(C)=CCC(C)c1ccccn1` (stereo unspecified) was -12.8% (inactive). The value for `CC(NC(=O)C(Cc1ccc(O)cc1)NC(=O)C(C)NC(=O)OCc1ccccc1)C(=O)O` (stereo not drawn) (Cbz-Ala-Tyr-Ala-OH; configuration not given here) was -4.25% (inactive); that for `N=C(N)c1ccncc1` was -32% (inactive). As for `CC12CC3CC(C)(C1)CC(N=[N+]=[N-])(C3)C2`, the growth inhibition is 6.15% (inactive).

For the molecule `CC(C)(C)c1cc(Br)c(O)c(CN(Cc2cc(C(C)(C)C)cc(Br)c2O)C2CCCCC2)c1`, the growth inhibition is -14.2% (inactive). The value for `CCOC(=O)/C(=N/Nc1ccc(C)cc1)N1C(=S)C=C(C)NN(C)C1=S` was -13.3% (inactive); that for `OC1CCC(c2ccccc2)CC1` (stereo unspecified) was 15.7% (inactive). The value for `O=C(N/N=C/C=C/c1ccccc1)c1ccccc1O` was -31.7% (inactive).

Values taken from PubChem BioAssay (NCI).
